Pf growth 96h: Primary qHTS for delayed death inhibitors of the malarial parasite plastid, 96 hour incubation; P. falciparum luciferase reporter growth, 96 h; Potency, µM (series often up to 28.7 µM), for the others: at the top dose activity change, negative = inhibition, usual class: inhibitors; hit rate 6.9% among 320,000; further: on the % scale 0 is the no-effect control and ±100 the full control effect
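Delayed-death screen, second-generation endpoint: infected erythrocytes, 2% hematocrit, 0.05% parasitemia final; 96 hours at 37 C, 5% CO2; luciferase detection reagent; luminescence decrease equals reduced growth.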
NS1 inh: qHTS Assay for Inhibitors of Influenza NS1 Protein Function. hit rate 0.4% among 270,000. Potency, µM (top dose mostly 46.1 µM), inactives show top-dose activity, positive = more growth; calls by dose curve; further: actives are rising curves; nearly all actives have a fitted effect of over 50% in size
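In this qHTS, NS1 from influenza A is expressed in budding yeast, where it slows growth. Cells are switched from glucose to 2% galactose medium (pH 6.0, -URA), treated with compound, and growth recovery is read at OD600.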
RE007 growth inh: qHTS Assay for Inhibitors of the HIV-1 protein Vpr; S. pombe RE007 Vpr strain, BacTiter-Glo ATP luminescence, 24 h; Potency, µM (titrated, usually from 92.2 µM), for the others: at the highest dose activity change, negative = less growth, usual class: inhibitors; AID 651644, 2012; hit rate 0.21% among 360,000; active means well fitted falling curve with a large enough effect; inconclusive means small, poorly fitted or top-dose-only effect; inactive means no such curve, though single readings can be large or run the other way; further: on the % scale 0 is the no-effect control and ±100 the full control effect; nearly all actives have a fitted effect of over 50% in size
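Fission yeast RE007 carrying one integrated HIV-1 vpr copy, seeded at OD 0.01 in PMG+AL medium with 23 nL pinned compound. Grown 24 h at 30 degrees; viability read by BacTiter-Glo luminescence after 5 min.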
SARS PLP yeast: qHTS of Yeast-based Assay for SARS-CoV PLP; Potency, µM (top dose mostly 32.9 µM), inactives show top-dose activity, positive = growth rescue, actives largely listed as activators; AID 485353, 2010; hit rate 0.19% among 330,000; S. cerevisiae expressing SARS-CoV PLpro, growth rescue; calls by dose curve; further: 0% is about no effect; nearly all actives have a fitted effect of over 55% in size
Pf growth 48h: Primary qHTS for delayed death inhibitors of the malarial parasite plastid, 48 hour incubation | AID 504832, 2011 | Potency, µM (highest dose often 28.7 µM), for inactives: top-dose activity change, negative = inhibition, hits mostly inhibitors | P. falciparum luciferase growth in erythrocytes, 48 h | hit rate 5.9% among 310,000; further: on the % scale 0 is the no-effect control and ±100 the full control effect
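In quantitative HTS format, infected erythrocytes bearing luciferase-reporter parasites were treated for a single generation at 37 C. Luminescence after adding detection reagent served as the growth measure.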
Active calls of the source: *; ? = inconclusive; nt = no result given; ! = not confirmed by another sample; [ ] = another dose, or the depositor's remark. Shown are actives, neighbours in structure and some others; about 9.5% of the full set was active somewhere. Unless noted, the call rests on the fitted dose curve; in most records, active means well fitted inhibition curve with a large enough effect; inconclusive means small, poorly fitted or top-dose-only effect, or another doubt; inactive means no such curve, though single readings can be large or run the other way. Potency means the concentration at half of the fitted maximal effect.

SMILES	Pf growth 96h	NS1 inh	RE007 growth inh	SARS PLP yeast	Pf growth 48h
CNC(=S)Nc1ccc(N2CCCC2)c(S(=O)(=O)Nc2ccc(OC)cc2)c1	nt	nt	-6%	-5%	nt
COC(=O)[C@]1(Cc2ccccc2)N[C@H](c2ccc(-c3cc(C(C)=O)cs3)cc2)[C@@H]2C(=O)N(C)C(=O)[C@@H]21	?	nt	-16%	1%	9.3µM*
COc1cc(/C(O)=C(\C#N)c2nc3ccccc3[nH]2)cc(OC)c1OC	15µM*	?	8%	0%	?
CCCn1c(SCC(=O)N(C)CC(=O)Nc2ccc(C)cc2)n[nH]c1=O	?	nt	-19%	1%	-21%
O=C(Nc1ccc(-c2csc(Nc3ccc(Cl)cc3)n2)cc1)c1cccc(C(F)(F)F)c1	10µM*	11%	-7%	1%	?
CCN(Cc1ccc2c(c1)OCCO2)C(=O)CSc1nc(C)nc2sc(C)c(C)c12	-24%	nt	3%	-6%	?
Cc1ccc(CNS(=O)(=O)c2c(C)[nH]c(C)c2C(=O)N2CCCCC2)cc1	27%	-1%	0%	2%	-6%
COC(=O)[C@H](CCSC)NC(=O)N1CCN(c2cccc(C(F)(F)F)c2)CC1	nt	-24%	20%	2%	4%
Nc1c2c(nc3sc4c(c13)CCCC4)CCCCC2	0.83µM*	-6%	15%	-2%	83%
C=Cc1c(C)c2cc3nc(cc4[nH]c(cc5nc(cc1[nH]2)C(C)=C5CCC(=O)O)c(CCC(=O)OC)c4C)[C@@]1(C)C3=CC=C(C(=O)OC)[C@H]1C(=O)OC (tested in a mixture with another compound)	3.4µM*	nt	nt	nt	3.8µM*
O=C(c1cccc(C(=O)N2CCN(c3ccccc3F)CC2)c1)N1CCN(c2ccccc2F)CC1	0%	-12%	-3%	3%	13µM*
Cc1ccccc1OCC(=O)Nc1cc(Cl)ccc1Oc1ccccc1	5.2µM*	5%	0%	5%	?
Cc1cccc(N(C(=O)CCC(=O)Nc2cc(C)on2)C(C(=O)NC2CCCC2)c2cccnc2)c1 (stereo not given)	-3%	-9%	-17%	0%	-30%
COc1cc(OC)c2ccc(=O)oc2c1C(CCN1CCCC(C)C1)c1ccc(N(C)C)cc1 (stereo not given)	?	-8%	-22%	0%	?
COc1ccccc1CCNC(=O)C(=O)NCC1OCCN1S(=O)(=O)c1ccc2c(c1)OCCO2 (stereo not given)	?	0%	0%	nt	?
Oc1cc2c(cc1CN1CCN(c3ccccc3F)CC1)OCO2	?	15%	-13%	2%	9.3µM*
c1ccc(C2=NC(c3ccccc3)N=C(c3ccccc3)N2)cc1	-26%	-3%	4%	11%	?
CCOc1ccc(-c2noc(-c3cccnc3)n2)cc1OC	9.3µM*	-9%	-7%	1%	141%
O=C(Cn1nnc(-c2cccs2)n1)NCc1ccccc1	5%	-2%	-5%	-2%	1%
CCOc1ccc(NC(=O)c2cccc(OC(=S)N3CCC(C)CC3)c2)cc1	12µM*	?	1%	-5%	?
C=C1SC(=Nc2c(C)cc(C)cc2C)N(C(=O)c2sc3ccccc3c2Cl)C12CCCCC2	1.7µM*	-6%	nt	-1%	?
C[C@H](NC(=O)c1nc[nH]c1C(=O)N[C@@H](CCCCNC(=O)OC(C)(C)C)C(=O)OC(C)(C)C)c1ccccc1	?	3%	4%	1%	10µM*
COc1ccc2c(c1)[nH]c1c(N3CCN(Cc4ccc5c(c4)OCO5)CC3)ncnc12	?	-9%	8%	-2%	2.6µM*
O=C(NCCC(=O)N1CCCC1)c1ccccc1Cl	32%	4%	-11%	-2%	24%
CCOC(=O)/C(=N/Nc1ccc(OC)cc1)N1CCCc2ccccc21	?	-52%	80%	-2%	?
SMILES	Pf growth 96h	NS1 inh	RE007 growth inh	SARS PLP yeast	Pf growth 48h
CC(=O)Nc1ccc(NC(=O)C(C)OC(=O)c2ccc(S(=O)(=O)N3CCCCCC3)cc2)cc1 (stereo not given)	nt	nt	5%	-1%	nt
Cc1cc(C(=O)CSc2nnc(-c3cccnc3)n2-c2ccccc2F)c(C)n1CC1CCCO1 (stereo not given)	15µM*	12%	-10%	-3%	nt
O=C(COC(=O)c1ccccc1SCC(=O)N1CCCC1)NCc1ccccc1	6%	nt	20%	2%	?
COc1ccccc1-c1nn(-c2ccccc2)cc1C(=O)NCC(c1ccco1)N1CCCC1 (stereo not given)	15µM*	nt	6%	3%	?
COC(=O)[C@@]1(Cc2ccccc2)[C@@H]2C(=CC(=O)[C@H]2CC(=O)C(=O)N(C)C)CN1C(=O)c1ccccc1	10µM*	-6%	-22%	6%	?
O=C(NCC(c1ccco1)N1CCc2ccccc2C1)C(=O)Nc1ccc(F)cc1F (stereo not given)	?	nt	2%	1%	?
COC(=O)c1cccc(NC(=S)N2CCN(c3ccccc3F)CC2)c1	40%	4%	1%	1%	30%
CC(=O)Nc1cccc(NC(=O)c2cc([N+](=O)[O-])ccc2N2CCCCC2)c1	-86%	nt	0%	4%	?
C[C@@H]1CC=C[C@H]2[C@H]1C(=O)N(Cc1ccccc1)[C@H]2c1ccc(Br)cc1F	-88%	-52%	14%	-15%	?
COc1ccc(S(=O)(=O)N2CCC(C(=O)NC3CC3)CC2)cc1	15%	8%	-7%	3%	9.3µM*
Cc1cc(C(=O)CN2C(=O)NC(c3ccccc3)(c3ccccc3)C2=O)c(C)n1Cc1ccccc1	8.3µM*	27%	17%	-3%	?
CCC(=O)NC1=C(Cl)C(=O)C(NC(=O)CC)=C(Cl)C1=O	4.7µM*	2%	nt	-6%	7.4µM*
CCCCCSc1cc(OC)c(CCN)cc1OC	?	4%	4%	-3%	?
Cc1cc(S(=O)(=O)N2CCOCC2)ccc1OCC(=O)N1CCCC1	3%	-15%	-5%	-4%	4%
CCc1nc2sc3c(c2c(=O)n1NC(=O)CCl)CCCC3	nt	-6%	-8%	10µM*	11%
CCOC(=O)[C@@H]1[C@H]2COc3ccc(Br)cc3[C@@H]2N2C(=O)N(c3ccc(OC)cc3)C(=O)[C@]12C	3.3µM*	-7%	7%	1%	-2%
COC(=O)c1ccc(OCCOc2ccccc2)cc1	69%	-4%	8%	-24%	nt
Nc1cc(=O)[nH]c(SCC(=O)Nc2ccc(Oc3ccccc3)cc2)n1	-13%	8%	4%	1%	-18%
CCOC(=O)/C(=N\Nc1cc(Cl)ccc1Cl)N1CCN(CC)CC1	3.3µM*	-17%	125%	-12%	?
CC12CC3CC(C)(C1)CC(N)(C3)C2	6.7µM*!	-1%	0%	4%	?
Cc1ccsc1CN(C)C(=O)CN1C(=O)NC2(CCCc3ccccc32)C1=O (stereo not given)	12µM*	nt	-20%	9%	?
